# About 83,000 compounds went through this panel and 20% of them were active in at least one assay; those are over-represented in the sample as a whole.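 Step 1: grow cells in 96-well plates. Step 2: add test compound at a single concentration. Step 3: incubate 48 h. Step 4: record percent growth.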 A number with no mark means an inactive call. Active and inactive are the calls of the source. The calls were made as follows: active = growth percent below 10; inactive = the rest.
# Assays:
# Assay in all cases: NCI-60 one-dose screen, 48 h (100 = growth as untreated, 0 = no growth, -100 = all killed)
# Conditions in all cases: 10 µM unless noted
# [1] = test system: SR leukemia
# [2] = test system: RPMI-8226 leukemia
# [3] = test system: OVCAR-8 ovarian
# [4] = test system: OVCAR-5 ovarian
# [5] = test system: OVCAR-4 ovarian
# [6] = test system: SK-OV-3 ovarian
# [7] = test system: IGROV1 ovarian
# [8] = test system: OVCAR-3 ovarian
# [9] = test system: HS 578T breast
# [10] = test system: NCI/ADR-RES ovarian
# [11] = test system: T-47D breast
# [12] = test system: BT-549 breast
# [13] = test system: MDA-MB-435 melanoma
# [14] = test system: SW-620 colon
# [15] = test system: HCT-116 colon
# [16] = test system: HCC-2998 colon
# [17] = test system: KM12 colon
# [18] = test system: MCF7 breast
SMILES,growth [1],growth [2],growth [3],growth [4] [%],growth [5],growth [6],growth [7] [%],growth [8],growth [9],growth [10],growth [11],growth [12],growth [13],growth [14],growth [15],growth [16],growth [17],growth [18]
O=C(Nc1c(Cl)cc(Cl)cc1Cl)ON=C1CCCCC1,98.4%,105%,104%,96.4,108%,114%,109,105%,99.3%,109%,98.6%,113%,107%,114%,107%,117%,96.5%,–
Cc1c(Cl)cccc1N=C=S,108%,86.3%,95.6%,93.1,87.4%,104%,108,102%,109%,89.3%,107%,87.9%,106%,114%,95.2%,92.9%,108%,–
CC(=O)C[n+]1ccc(C)cc1Sc1ccccc1C,130%,98.6%,88.7%,90,100%,108%,120,102%,95.7%,101%,82.2%,90%,101%,100%,92.9%,108%,94.1%,90.3%
COc1cc(CC#N)c([N+](=O)[O-])cc1OC,91.2%,109%,98.2%,111,128%,111%,95.6,109%,117%,105%,105%,105%,111%,119%,93.5%,108%,104%,102%
C1CCc2onc(-c3noc4c3CCCCC4)c2CC1,92.4%,111%,109%,103,109%,106%,115,127%,115%,115%,101%,108%,110%,124%,105%,109%,107%,95.5%
Cc1cc2c3ccc(C)[n+](C)c3ccc2n1C,15.4%,21.2%,30.3%,68.2,62.6%,35.9%,54.7,47%,38.6%,88.3%,74.5%,16.8%,52%,15.1%,29.4%,22.2%,5.81% (active),57%
N=C(N)c1nn(C2OC(CO)C(O)C2O)c2nc[nH]c(=O)c12 (centres undefined),-22.7% (active),-19% (active),7.8% (active),30.2,-6.89% (active),-15.7% (active),21.8,-51.9% (active),-19.4% (active),-10.4% (active),-14.6% (active),-14.8% (active),-49.5% (active),-4.15% (active),-80.3% (active),-22.8% (active),-49.4% (active),4.19% (active)
CC(=O)/C(C)=N\OC(=O)Nc1ccccc1,106%,102%,106%,93.1,97.7%,90.3%,103,104%,107%,101%,94.4%,101%,103%,107%,102%,94.7%,101%,–
OCC1OC(n2ccc3c2ncn2ncnc32)C(O)C1O (centres undefined),20.6%,60.7%,6.1% (active),30.2,53.3%,58%,53.4,28.9%,65.2%,23.1%,10.9%,23.3%,62.1%,26.2%,20.5%,29.1%,27.6%,9.97% (active)

# Reference: PubChem BioAssay (NCI)
